High-throughput results (PubChem)
FUS yeast rescue: rescues growth of FUS-expressing yeast. 0.24% of 390,000 active. AID 1347120. Potency, µM (highest dose often 76.6 µM), actives largely listed as activators. S. cerevisiae FUS-expressing, growth rescue, OD600, 24 h;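 also: plate controls were DMSO vehicle for no effect and reference control for full effect; nearly all actives have a fitted effect of over 55% in size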
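Quantitative HTS measuring growth restoration of FUS-toxic yeast. Galactose-induced cells (OD 0.005) were exposed 24hr at 30C to compounds at several concentrations, then absorbance at 600 nm was recorded.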
TDP-43 yeast inh: TDP-43 toxicity inhibition in yeast | TDP-43 expressing yeast growth rescue, BacTiter-Glo, 24 h | Potency, µM (series often up to 46.1 µM), inactives show at the highest dose growth rescue (activation), usual class: activators | 1.8% of 410,000 active; also: % of control where 0% means no effect; nearly all actives have a fitted effect of over 50% in size
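Galactose-induced TDP-43 yeast, OD600=0.02, compound pinned; 24 hr, 30 deg C; BacTiter-Glo luminescence for growth. Inhibitors of TDP-43 toxicity read as activators.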
Abeta yeast res: compounds reversing amyloid beta toxicity in yeast; yeast expressing A-beta42, growth rescue, OD600, 48 h; response scale: 0% DMSO, 100% iron-clioquinol control; Potency, µM (top dose mostly 46.1 µM), hits mostly activators; 0.063% of 410,000 active; also: nearly all actives have a fitted effect of over 55% in size
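Growth rescue measured by 600 nm absorbance after 48 h yeast culture at 30 C with compound. Values normalized between DMSO and an equimolar ferric chloride plus clioquinol control.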
aSyn yeast inh: alpha-synuclein toxicity inhibition in yeast; 0.14% of 370,000 active; Yeast expressing alpha-synuclein, growth rescue, BacTiter-Glo, 24 h; Potency, µM (top dose mostly 46.1 µM), inactives show at the highest dose growth rescue (activation), most hits filed as activators; also: % of control where 0% means no effect; nearly all actives have a fitted effect of over 65% in size
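Rescue of yeast growth: cells expressing toxic alpha-synuclein, induced in galactose at OD600 0.02, incubated with compound 24 h at 30 C. ATP luminescence quantified growth; inhibitors of toxicity appear as activators.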
Active calls of the source: *; i = inactive; ? = inconclusive; nt = no result given; [ ] = remark or other dose. Most compounds without a hit are left out; they make up all but 2.1% or so of the library. Calls follow the shape of the dose curve; as a rule, active = well fitted curve in the direction sought with a large enough effect; inconclusive = small, poorly fitted or top-dose-only effect, or another doubt; inactive = no such curve, though single readings can be large; an effect the other way counts as inactive or inconclusive. Potency is read from the fitted curve at half-maximal effect.

SMILES | FUS yeast rescue | TDP-43 yeast inh | Abeta yeast res | aSyn yeast inh
Cc1ccc(CCNC(=O)c2cc3ccccn3n2)cc1 | i | 10.6% | i | nt
FC(F)(F)c1cc(-c2ccccc2)nc(NCC2CCCO2)n1 (configuration not stated) | i | 12.6µM* | i | -16.2%
COc1ccccc1S(=O)(=O)Cc1ccc(C(=O)NCc2ccc(Cl)cc2)o1 | i | 18.8% | i | nt
O=C(Nc1cccc([N+](=O)[O-])c1)c1cccc(C(=O)Nc2cccc([N+](=O)[O-])c2)c1 | i | 13.8% | i | 0.2%
CCc1cc(C(=O)Nc2ccc(C)cc2Br)cs1 | i | 12.6µM* | i | -0.9%
Cc1ccc(C(=O)c2cn(Cc3cccc(F)c3)c3nc(C)ccc3c2=O)cc1 | i | 14.1µM* | i | nt
CC(=O)N(Cc1c(C)nn(-c2ccccc2)c1Cl)c1ccc(Cl)cc1 | i | 5.7% | i | 18.1%
CCOC(=O)C(=Cc1cc(=O)c(OC)co1)C(=O)OCC | i | 12.6µM* | i | 8.3%
O=C(CSc1nncc2ccccc12)N1CCOCC1 | i | -16.1% | i | 3.7%
COC(=O)c1cc(N=Nc2c(C)[nH]c3ccccc23)cc(C(=O)OC)c1 | i | 0.4% | i | 1.1%
COc1cccc(N2CCN(CC(=O)Nc3nc4c(s3)CC(C)CC4)CC2)c1 (configuration not stated) | i | -20.8% | i | -0.5%
CC(=O)c1ccc(NC(=O)Cn2c(-n3nc(C)cc3C)nc(C)c(C)c2=O)cc1 | i | 27.2% | i | nt
O=C(CCc1ccccc1-c1ccccc1CCNC(=O)COCc1ccccc1)NCc1ccccc1 | i | nt | nt | nt
CS(=O)(=O)c1ccc(/C=C2\C=Cc3ccccc32)cc1 | nt | nt | nt | -0.8%
Cc1ccccc1N=Nc1c(N)[nH]n(-c2ccccc2)c1=O | i | nt | nt | nt
S=C(Nc1ccccc1)N1CCc2ccccc21 | i | 12.6µM* | ? | 0.8%
Cc1ccc2nc(-c3ccc(NC(=O)CSc4nnc(-c5cc(C)[nH]n5)n4N)cc3)sc2c1 | i | nt | nt | nt
Cc1nnc(SCCC(=O)Nc2nc(-c3ccccc3)ns2)s1 | i | ? | i | nt
CC(C)(C)c1cc(NC(=O)COc2ccc(Br)cc2)n(-c2ccccc2)n1 | i | 20µM* | i | -2.8%
CS(=O)(=O)N1CCN(/[N+]([O-])=N/Oc2ccc([N+](=O)[O-])cc2[N+](=O)[O-])CC1 | nt | nt | nt | -45.8%
Cc1nc2ccccn2c1C(=O)/C=C/c1cccc([N+](=O)[O-])c1 | i | 2.51µM* | i | -4.7%
Cc1ccc2c(CC(=O)Nc3nc(C)cs3)coc2c1 | i | 11.2µM* | ? | -12.4%
O=S(=O)(NCCc1csc2nc(-c3ccccc3)nn12)c1cc(F)ccc1F | i | 22.4µM* | ? | nt
Clc1cccc(-c2nc3ccc(Cl)cn3c2Cc2ccsc2)c1 | i | ? | i | 0.0%
C=CCN(C(=O)[C@@H](CCCC)[C@@H](O)c1ccc(C(C)=O)cc1)c1ccccc1 | i | nt | nt | nt
SMILES | FUS yeast rescue | TDP-43 yeast inh | Abeta yeast res | aSyn yeast inh
CCOc1ccc(C(=O)/C=C/c2cc(OC)c(OC)c(OC)c2)cc1 | i | 25.3% | i | -10.0%
COc1cccc(CNS(=O)(=O)c2ccc(N3CCCCS3(=O)=O)cc2)c1 | i | 11.8%[9.22 µM] | i | nt
CCC[C@H]1[C@@H](N(C)Cc2ccccc2)CC[C@@]23CCCN2C(=O)CCC[C@@H]13 | i | nt | nt | nt
CCCOc1ccc(CN(C(=O)c2nc(SC(C)C)ncc2Cl)C2CCS(=O)(=O)C2)cc1 (configuration not stated) | 35.5µM* | 15.7% | i | nt
COc1ccc(OC)c(NC2c3ncccc3C(=O)N2Cc2ccco2)c1 (configuration not stated) | 35.5µM* | -7.9% | i | 2.0%
COC1=CC(=O)c2nc(Cl)ccc2C1=O | i | 12.6µM* | i | ?
Cc1ccc(S(=O)(=O)N[C@@H](Cc2ccccc2)C(=O)CCl)cc1 | i | 3.16µM* | i | -39.1%
OCC1O[C@H]([S-])[C@H](O)[C@@H](O)[C@@H]1O.[Au+] (some centres not stated) | nt | nt | nt | -6.0%
Nc1ncnc2c(C3OC(CO)C(O)C3O)c[nH]c12 (configuration not stated) | nt | 3.16µM* | i | 11.2µM*
COc1cccc(CCC(=O)N(C)C2CCCN(Cc3ccccc3F)C2)c1 (configuration not stated) | i | 13.1% | i | -2.9%
CCc1ccccc1N(C)C(=O)c1cn(-c2cccc(OC)c2)c(=O)c2ccccc12 | i | 20µM* | i | nt
CCOc1ccc(N(CC(=O)Nc2c(C)n(C)n(-c3ccccc3)c2=O)S(=O)(=O)c2ccc3c(c2)N(C(=O)C2CCC2)CC3)cc1 | i | nt | nt | nt
CCc1c(C)nc2nncn2c1Nc1ccc(C(C)C)cc1 | i | 12.6µM* | i | nt
O=C(Nc1ccc(Cl)cc1Cl)O[C@@H]1CC[C@@]23CCCN2C(=O)CCC[C@H]3C1 | i | nt | nt | nt
COc1ccc(S(=O)(=O)Nc2ccc3c(c2)C(=O)N([C@H](C)CO)C[C@H](C)[C@@H](CN(C)C(=O)Nc2ccc(F)cc2)OCCCC[C@H](C)O3)cc1 | 25.1µM* | 1.4% | i | 2.0%
O=C(Nc1nc(-c2ccccn2)cs1)c1ccc(Cl)s1 | i | ? | i | -14.6%
CC(=O)Nc1ccc(S(=O)(=O)N2CCN(S(=O)(=O)c3ccccc3)CC2)cc1 | i | 5.9% | i | 1.4%
O=C(NCc1cccc(Cl)c1)O[C@H]1CC[C@@]23CCCN2C(=O)CCC[C@H]3C1 | i | nt | nt | nt
CCOc1ccccc1NC(=O)COC(=O)COc1c(Cl)cc(Cl)c2ccc(C)nc12 | i | 3.6% | i | 16.3%
CN(C)c1ccc(CNC(=O)c2cc3cc(S(=O)(=O)N4CCCCC4)ccc3n2C)cc1 | 8.91µM* | -2.4% | i | nt
CC(C)Oc1ccc(F)cc1-c1cc(C(=O)N2CCc3ccccc3C2)[nH]n1 | ? | 28.2µM* | i | 8.2%
O=C(CSc1nnc(COc2ccccc2Cl)o1)NC(=O)NC1CCCC1 | ? | 2.7% | i | 17.8µM*
CCn1cnc2c1c(=O)n(Cc1cccc(Br)c1)c(=O)n2Cc1ccccc1 | i | 22.4µM* | i | -0.4%
Clc1cccc(NCc2nnc(SCc3ccccc3Cl)o2)c1 | nt | 12.6µM* | i | 20µM*
Cc1ccc(Cn2cc(C(=O)c3ccc(C)cc3)c(=O)c3ccc(C)nc32)cc1 | i | 25.0% | i | nt
SMILES | FUS yeast rescue | TDP-43 yeast inh | Abeta yeast res | aSyn yeast inh
NC(=O)c1cn(-c2ccccc2)nc1-c1cccnc1 | i | 12.6µM* | i | 0.2%
CC(C)OC(=O)c1c(NC(=O)c2cc3nc(-c4ccccc4)cc(C(F)(F)F)n3n2)sc2c1CCCC2 | i | -9.1% | i | nt
O=c1c2ccccc2ncn1Cc1cccc2ccccc12 | i | 11.2µM* | i | 18.6%
CCN1CCCCC(NC(=O)c2cc(OC)c(OC)c(OC)c2)C1=O (configuration not stated) | i | nt | nt | nt
O=C(c1ccc(Cl)cc1)N1CCC(O)(CSc2ccc(Cl)cc2)CC1 | i | 35.5µM* | i | ?
COc1ccc(/C=C/C(=O)c2c(O)c(OC)c3occc3c2OC)cc1OC | nt | nt | nt | -6.2%
